What follows are compounds tested on TGFBR1.
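Note: kd values determined as follow-up on hits from a single-replicate KINOMEscan panel screen.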

| Structure (SMILES) | Kd [nM] |
| --- | --- |
| Cl.c1ccc(-c2n[nH]cc2-c2ccnc(-c3ccc(CN4CCOCC4)cc3)c2)nc1 [GW776245] | 150 |
| Cc1cccc(-c2nc(C)cc(Nc3ccncc3)n2)n1 [GSK257997] | 200 |
| Cc1ccc(-c2cc(-c3c[nH]nc3-c3ccccn3)ccn2)cc1 [GW684088] | 260 |

These compounds were tested on TGFBR2.

| Structure (SMILES) | Kd [nM] |
| --- | --- |
| Cc1cccc(-c2nc(Nc3ccncc3)c3ccccc3n2)n1 [GW855857] | 290 |
| Cl.c1ccc(-c2n[nH]cc2-c2ccnc(-c3ccc(CN4CCOCC4)cc3)c2)nc1 [GW776245] | 210 |
| Cc1csc(-c2nc(Nc3ccncc3)c3ccccc3n2)n1 [GW869640] | 250 |

Reference: article PMC5540273 (PLoS ONE, 2017)
